Data on eight molecules can be found in PubChem BioAssay (EPA / NIEHS).

The target in experiment [1] is Transcriptional activator Myb (Homo sapiens) (UniProt P10242). Kind of experiment: ATG_Myb_CIS: Attagene CIS-FACTORIAL HepG2 Assay for human Myeloblastosis (Myb) Proto-Oncogene Transcription Factor (AID 2282986). Particulars: HepG2 Attagene CIS-FACTORIAL Myb reporter transcription; actives raise or lower the signal. The procedure, abridged: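 Fluorescence signals from capillary electrophoresis of RT-PCR-amplified reporter cDNA give the read-out. Cells: HepG2 transfected with multiple cis-regulated reporter units. Exposure lasts 24 hours; DMSO defines baseline for gain or loss of signal.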
Sequence of Transcriptional activator Myb (Homo sapiens) (P10242 whole entry, looked up): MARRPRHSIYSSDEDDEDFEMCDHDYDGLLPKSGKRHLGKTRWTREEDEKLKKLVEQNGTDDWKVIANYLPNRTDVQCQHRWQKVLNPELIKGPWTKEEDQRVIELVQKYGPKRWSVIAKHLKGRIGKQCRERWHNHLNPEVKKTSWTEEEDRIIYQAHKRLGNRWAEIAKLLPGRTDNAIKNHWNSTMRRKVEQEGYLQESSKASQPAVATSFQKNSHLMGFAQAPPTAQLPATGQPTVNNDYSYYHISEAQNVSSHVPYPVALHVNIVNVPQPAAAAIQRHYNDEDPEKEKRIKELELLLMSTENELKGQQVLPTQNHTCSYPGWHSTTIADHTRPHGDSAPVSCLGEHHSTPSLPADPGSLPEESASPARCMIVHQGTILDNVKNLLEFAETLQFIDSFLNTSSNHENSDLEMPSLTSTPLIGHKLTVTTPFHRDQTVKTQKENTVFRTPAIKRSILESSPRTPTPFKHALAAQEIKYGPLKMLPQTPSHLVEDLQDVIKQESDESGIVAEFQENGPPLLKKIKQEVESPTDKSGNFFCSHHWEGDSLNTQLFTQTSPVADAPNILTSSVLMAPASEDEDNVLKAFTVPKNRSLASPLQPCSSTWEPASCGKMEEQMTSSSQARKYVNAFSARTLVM

Experiment [2] deals with Nuclear respiratory factor 1 (Homo sapiens) (UniProt Q16656). Put plainly: ATG_NRF1_CIS: Attagene CIS-FACTORIAL HepG2 Assay for human Nuclear Respiratory Factor 1 (NRF1) Orphan Gene (AID 2282987). Particulars: HepG2 NRF1 cis-element reporter, Attagene multiplex; actives raise or lower the signal. The procedure, abridged: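 Transcriptional reporter readout, one component of a 52-endpoint multiplexed HepG2 panel. Exposure 24 h; mRNA detected via RT-PCR and fluorescent capillary electrophoresis; fitting in both directions against DMSO.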
Sequence of Nuclear respiratory factor 1 (Homo sapiens) (Q16656 whole entry, looked up): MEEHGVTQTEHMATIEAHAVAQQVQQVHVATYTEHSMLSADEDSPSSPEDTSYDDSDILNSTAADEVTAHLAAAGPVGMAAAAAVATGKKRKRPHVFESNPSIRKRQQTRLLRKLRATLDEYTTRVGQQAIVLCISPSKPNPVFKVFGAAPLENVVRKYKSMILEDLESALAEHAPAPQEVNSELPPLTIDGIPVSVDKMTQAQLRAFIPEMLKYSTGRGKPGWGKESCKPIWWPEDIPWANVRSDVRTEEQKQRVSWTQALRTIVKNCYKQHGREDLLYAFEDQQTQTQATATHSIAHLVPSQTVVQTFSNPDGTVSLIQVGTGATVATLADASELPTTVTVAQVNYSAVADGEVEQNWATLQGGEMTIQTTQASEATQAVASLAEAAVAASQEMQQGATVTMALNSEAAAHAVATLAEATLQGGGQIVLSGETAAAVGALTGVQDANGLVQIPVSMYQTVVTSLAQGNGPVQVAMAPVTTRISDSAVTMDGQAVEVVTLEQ

A short description of experiment [3]: ATG_NFI_CIS: Attagene CIS-FACTORIAL HepG2 Assay for human Nuclear Factor I (NFI) (AID 2282989). Particulars: HepG2 cis-regulatory reporter, NFI response element transcription; actives raise or lower the signal. The procedure, abridged:
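Transfected HepG2 liver cells, exposed 24 h, supplied total RNA for oligo(dT) reverse transcription and reporter-specific PCR. Labelled, HpaI-cut fragments were sized by capillary electrophoresis; DMSO set the baseline for bidirectional fitting.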

For experiment [4], the target named is Myc proto-oncogene protein (Homo sapiens) (UniProt P01106). Kind of experiment: ATG_Myc_CIS: Attagene CIS-FACTORIAL HepG2 Assay for human Myelocytomatosis (Myc) Proto-Oncogene Transcription Factor (AID 2282990). Particulars: HepG2, Attagene cis-reporter transcription factor activity; actives raise or lower the signal. In outline: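 DMSO-normalised, bidirectionally fitted reporter mRNA signal. HepG2 cells transfected with cis reporter constructs, treated 24 h; transcripts detected by RT-PCR, 6-FAM primer extension and CE.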
Sequence of Myc proto-oncogene protein (Homo sapiens) (P01106 whole entry, looked up): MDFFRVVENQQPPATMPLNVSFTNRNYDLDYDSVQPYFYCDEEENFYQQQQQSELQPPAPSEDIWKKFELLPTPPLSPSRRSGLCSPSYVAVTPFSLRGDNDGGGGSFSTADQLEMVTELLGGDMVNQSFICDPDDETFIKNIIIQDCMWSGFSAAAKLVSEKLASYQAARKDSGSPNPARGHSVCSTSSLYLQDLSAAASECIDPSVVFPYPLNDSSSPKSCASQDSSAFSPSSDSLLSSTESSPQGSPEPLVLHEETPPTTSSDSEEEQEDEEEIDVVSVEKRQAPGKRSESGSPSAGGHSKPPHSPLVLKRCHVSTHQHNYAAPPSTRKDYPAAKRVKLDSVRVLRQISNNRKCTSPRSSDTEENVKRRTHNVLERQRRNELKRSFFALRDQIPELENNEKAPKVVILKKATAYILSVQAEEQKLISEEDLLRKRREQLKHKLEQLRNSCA

Experiment [5] is described as follows: ATG_NF_kB_CIS: Attagene CIS-FACTORIAL HepG2 Assay for human Nuclear Factor Kappa B (NF-kB) (AID 2282991). Conditions: HepG2 Attagene cis-factorial NF-kB reporter mRNA; actives raise or lower the signal. In outline:
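HepG2, transient multi-reporter transfection, cis promoter elements (endogenous TFs). 24 h exposure. Total RNA → RT → PCR → 6-FAM label → HpaI → CE. Gain/loss vs DMSO.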

A short description of experiment [6]: ATG_NRF2_ARE_CIS: Attagene CIS-FACTORIAL HepG2 Assay for human Nuclear Factor Erythroid 2 Related Factor 2 (NFR2) response to Antioxidant Response Elements (ARE) (AID 2282992).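 As to AC50: reporter mRNA level measured by RT-PCR and capillary electrophoresis fluorescence.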 Conditions: HepG2 Attagene ARE/NRF2 reporter, transcription factor activity; actives raise or lower the signal. In outline: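 Multiplexed reporter mRNA profiling in HepG2 after a 24 h chemical exposure. Curves fitted in both directions relative to DMSO negative control.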

The nature of experiment [7]: ATG_Oct_MLP_CIS: Attagene CIS-FACTORIAL HepG2 Assay for human Octamer-Binding Transcription Factor (Oct) (AID 2282993). Particulars: HepG2 Attagene cis-factorial Oct reporter, mRNA; actives raise or lower the signal. The procedure, abridged:
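Using HepG2 cells bearing transfected cis-reporter constructs, mRNA induction was read after 24 h by fluorescent RT-PCR and capillary electrophoresis, with DMSO defining baseline for gain- or loss-of-signal fits.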

The target of experiment [8] is Cellular tumor antigen p53 (Homo sapiens) (UniProt P04637). Kind of experiment: ATG_p53_CIS: Attagene CIS-FACTORIAL HepG2 Assay for human p53 Transcription Factor (AID 2282994). Conditions: HepG2 p53 cis-element reporter, Attagene mRNA; actives raise or lower the signal. The procedure, abridged: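 Multiplexed reporter mRNA assay in human HepG2 liver cells; cis-regulated units report endogenous factor activity. Values come from bidirectional curve fitting against DMSO negative control after 24 h treatment.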
Sequence of Cellular tumor antigen p53 (Homo sapiens) (P04637 whole entry, looked up): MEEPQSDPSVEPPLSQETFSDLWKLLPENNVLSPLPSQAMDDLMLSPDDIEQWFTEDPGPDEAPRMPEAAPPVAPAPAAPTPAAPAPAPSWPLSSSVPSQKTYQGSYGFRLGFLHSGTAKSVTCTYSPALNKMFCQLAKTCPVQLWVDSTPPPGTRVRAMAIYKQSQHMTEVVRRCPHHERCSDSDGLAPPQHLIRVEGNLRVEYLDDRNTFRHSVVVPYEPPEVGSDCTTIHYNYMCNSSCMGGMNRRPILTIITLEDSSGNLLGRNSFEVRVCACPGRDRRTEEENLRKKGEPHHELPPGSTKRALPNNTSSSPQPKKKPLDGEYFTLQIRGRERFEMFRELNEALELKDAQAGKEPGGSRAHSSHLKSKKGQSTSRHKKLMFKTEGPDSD

A short description of experiment [9]: BSK_3C_TissueFactor: BioMAP Diversity Plus: 3C Assay for Tissue Factor Biomarker Activity (AID 2282997). Conditions: BioMAP 3C HUVEC, tissue factor biomarker readout; actives raise or lower the signal. The procedure, abridged:
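Primary human umbilical vein endothelial cells in the 3C system were exposed to test chemical for 24 h, then Tissue Factor measured by ELISA. Activity was fitted bidirectionally against DMSO as negative control and baseline.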

The nature of experiment [10]: BSK_3C_uPAR: BioMAP Diversity Plus: 3C Assay for Urokinase-type plasminogen activator receptor (uPAR) Biomarker Activity (AID 2282998). Conditions: BioMAP 3C HUVEC, uPAR biomarker ELISA; actives raise or lower the signal. The procedure, abridged: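 In this endothelial cell-based assay, human umbilical vein primary cells were treated with chemicals and harvested at 24 h. uPAR was quantified using ELISA, with gains or losses fitted relative to DMSO controls.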

A short description of experiment [11]: BSK_3C_VCAM1: BioMAP Diversity Plus: 3C Assay for Vascular cell adhesion molecule 1 (VCAM1) Biomarker Activity (AID 2282999). Particulars: BioMAP 3C HUVEC, VCAM1 ELISA, cytokine-stimulated; actives raise or lower the signal. In outline: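 Human umbilical vein endothelial cells were dosed with compound for 24 h, after which cell-surface VCAM-1 was quantified by ELISA. Bidirectional curve fitting used DMSO as negative control and activity baseline.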

A short description of experiment [12]: BSK_4H_Eotaxin3: BioMAP Diversity Plus: 4H Assay for Eotaxin 3 Biomarker Activity (AID 2283000).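 As to outcome: CCL26 protein level quantified by ELISA in parallel with SRB cytotoxicity check.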 Conditions: primary human endothelial cells (HUVEC); actives raise or lower the signal. The procedure, abridged:
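HUVEC, 24 h post-dose, ELISA for Eotaxin-3/CCL26. Gain or loss of signal fitted bidirectionally vs DMSO baseline.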

Experiment [13] concerns the target human Peroxisome Proliferator-activated Receptor alpha (PPARa), PPARA (gene 5465) (UniProt Q07869). Kind of experiment: ATG_PPARa_TRANS: Attagene TRANS-FACTORIAL HepG2 Assay for human Peroxisome Proliferator-activated Receptor alpha (PPARa) (AID 2283001; active = hit-call score of the fitted dose curve at least 0.9, where 1 is the maximum;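 as to AC50: potency for gain of reporter signal over DMSO so agonist or activator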). In outline: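 HepG2 cells transiently transfected with multiplexed GAL4-UAS reporter units and chimeric NR-Gal4 constructs were dosed for 24 h. Reporter mRNA was measured by RT-PCR with fluorescent labelling and capillary electrophoresis; gain of signal fitted against DMSO.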

Experiment [14] concerns the target human Peroxisome Proliferator-activated Receptor delta (PPARd), PPARD (gene 5467) (UniProt Q03181). Put plainly: ATG_PPARd_TRANS: Attagene TRANS-FACTORIAL HepG2 Assay for human Peroxisome Proliferator-activated Receptor delta (PPARd) (AID 2283002; active = hit-call score of the fitted dose curve at least 0.9, where 1 is the maximum). In outline: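 Measured quantity: GAL4-UAS reporter transcript induction in HepG2 after 24 h chemical dosing, with NR-Gal4 chimeras supplied by transient transfection. Detection by RT-PCR and capillary electrophoresis; upward fit against DMSO.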

Read-out in experiment [15]: Intercellular Adhesion Molecule 1 (ICAM1), ICAM1 (gene 3383)
Kind of experiment: BSK_3C_ICAM1: BioMAP Diversity Plus: 3C Assay for Intercellular Adhesion Molecule 1 (ICAM1) Biomarker Activity (AID 2283003). Particulars: primary human endothelial cells (HUVEC); actives raise or lower the signal. The procedure, abridged:
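Human vascular endothelial primary cells, 3C conditions, 24 h treatment. ICAM-1 by ELISA.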

Experiment [16] deals with Retinoic acid receptor alpha (Homo sapiens) (UniProt P10276). Put plainly: ATG_RARa_TRANS: Attagene TRANS-FACTORIAL HepG2 Assay for human Retinoic Acid Receptor alpha (RARa) (AID 2283005; active = hit-call score of the fitted dose curve at least 0.9, where 1 is the maximum). In outline:
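HepG2 cells transiently transfected with multiple reporter units expressing chimeric RARα-GAL4 fusion, with GAL4-UAS-driven reporters. After 24 h compound exposure, reporter mRNA induction quantified by RT-PCR and capillary electrophoresis with fluorescent labeling; gain-of-signal fitted relative to DMSO control.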

Experiment [17] in a line: BSK_3C_Proliferation: Cell Proliferation Assessment in the BioMAP Diversity Plus: 3C Assay (AID 2283006).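 As to AC50: potency may reflect either rise or fall in cell number versus DMSO.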 Particulars: primary human endothelial cells (HUVEC). In outline: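 Proliferation of human vascular endothelial primary cells after 48 h dosing, quantified as SRB-stained protein at 560 nm relative to DMSO.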
For experiment [18], the target named is Peroxisome proliferator-activated receptor gamma (Homo sapiens) (UniProt P37231). Put plainly: ATG_PPARg_TRANS: Attagene TRANS-FACTORIAL HepG2 Assay for human Peroxisome Proliferator-activated Receptor-gamma (PPARg) (AID 2283007; active = hit-call score of the fitted dose curve at least 0.9, where 1 is the maximum). In outline: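 Multiplexed reporter transcription units in HepG2, 24 h dosing, reporter transcripts quantified by fluorescent RT-PCR and capillary electrophoresis. Increase over DMSO scored.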
Sequence of Peroxisome proliferator-activated receptor gamma (Homo sapiens) (P37231 whole entry, looked up): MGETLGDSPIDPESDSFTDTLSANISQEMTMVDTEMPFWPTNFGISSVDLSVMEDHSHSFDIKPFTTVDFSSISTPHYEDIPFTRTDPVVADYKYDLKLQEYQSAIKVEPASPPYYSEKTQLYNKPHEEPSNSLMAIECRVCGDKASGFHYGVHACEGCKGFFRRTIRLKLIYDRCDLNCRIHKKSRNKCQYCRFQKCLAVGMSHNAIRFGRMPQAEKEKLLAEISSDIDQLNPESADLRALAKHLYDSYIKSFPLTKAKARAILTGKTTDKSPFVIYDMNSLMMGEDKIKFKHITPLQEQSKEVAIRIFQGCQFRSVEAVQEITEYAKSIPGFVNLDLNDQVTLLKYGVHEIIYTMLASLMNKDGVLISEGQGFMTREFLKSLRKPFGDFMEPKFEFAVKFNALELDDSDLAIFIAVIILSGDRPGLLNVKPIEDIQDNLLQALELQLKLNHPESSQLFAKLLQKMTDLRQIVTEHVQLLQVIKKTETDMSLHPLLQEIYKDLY

The target of experiment [19] is Nuclear receptor subfamily 1 group I member 2 (Homo sapiens) (UniProt O75469). Kind of experiment: ATG_PXR_TRANS: Attagene TRANS-FACTORIAL HepG2 Assay for human Pregnane X Receptor (PXR) (AID 2283008; active = hit-call score of the fitted dose curve at least 0.9, where 1 is the maximum). In outline: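 Measures mRNA induction of a GAL4-UAS-driven reporter in human HepG2 cells transiently expressing PXR fused to Gal4, following 24 h treatment. DMSO served as negative control and baseline.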
Sequence of Nuclear receptor subfamily 1 group I member 2 (Homo sapiens) (O75469 whole entry, looked up, the tested form may be a part): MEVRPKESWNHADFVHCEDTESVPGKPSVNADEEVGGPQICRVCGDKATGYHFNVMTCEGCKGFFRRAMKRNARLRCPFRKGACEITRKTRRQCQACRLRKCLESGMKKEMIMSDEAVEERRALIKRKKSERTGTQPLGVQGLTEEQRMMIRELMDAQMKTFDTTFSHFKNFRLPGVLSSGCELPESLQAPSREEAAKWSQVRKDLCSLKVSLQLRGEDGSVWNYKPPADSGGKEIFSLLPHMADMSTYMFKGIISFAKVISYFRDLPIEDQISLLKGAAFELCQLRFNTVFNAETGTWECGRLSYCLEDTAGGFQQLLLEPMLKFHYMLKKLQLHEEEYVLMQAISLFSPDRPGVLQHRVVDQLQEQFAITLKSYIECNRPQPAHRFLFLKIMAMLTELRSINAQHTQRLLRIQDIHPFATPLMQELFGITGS

Experiment [20] deals with human Retinoic Acid Receptor gamma (RARg), RARG (gene 5916) (UniProt P13631). Put plainly: ATG_RARg_TRANS: Attagene TRANS-FACTORIAL HepG2 Assay for human Retinoic Acid Receptor gamma (RARg) (AID 2283009; active = hit-call score of the fitted dose curve at least 0.9, where 1 is the maximum). In outline: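 HepG2, RARg-GAL4 TRANS system, 24 h exposure; reporter mRNA by RT-PCR + CE fluorescence; increase over DMSO.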
Sequence of human Retinoic Acid Receptor gamma (RARg), RARG (gene 5916) (P13631 whole entry, looked up, the tested form may be a part): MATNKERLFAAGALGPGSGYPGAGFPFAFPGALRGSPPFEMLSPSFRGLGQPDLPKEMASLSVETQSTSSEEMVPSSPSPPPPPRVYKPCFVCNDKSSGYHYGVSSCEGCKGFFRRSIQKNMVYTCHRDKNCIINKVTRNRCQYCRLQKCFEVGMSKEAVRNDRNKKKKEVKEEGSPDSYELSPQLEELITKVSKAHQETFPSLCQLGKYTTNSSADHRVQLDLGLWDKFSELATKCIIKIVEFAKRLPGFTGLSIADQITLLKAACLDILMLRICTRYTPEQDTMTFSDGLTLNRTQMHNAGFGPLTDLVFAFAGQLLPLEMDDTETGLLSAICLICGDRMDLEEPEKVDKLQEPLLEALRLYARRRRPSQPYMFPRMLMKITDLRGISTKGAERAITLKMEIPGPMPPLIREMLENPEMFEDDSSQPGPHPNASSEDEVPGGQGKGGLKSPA

“And” between values parts separate entries of the source, which are not always exact repeats. Identical values can stand only once. Records with an inconclusive call do not appear. Some structures have more than one record in an assay (separate samples or runs), and their calls can disagree. The source made the active and inactive calls. The calls were made as follows, unless noted: active = hit-call score of the fitted dose curve at least 0.9, where 1 is the maximum; inactive = score below 0.9.

Sequence of human Peroxisome Proliferator-activated Receptor delta (PPARd), PPARD (gene 5467) (Q03181 whole entry, looked up, the tested form may be a part): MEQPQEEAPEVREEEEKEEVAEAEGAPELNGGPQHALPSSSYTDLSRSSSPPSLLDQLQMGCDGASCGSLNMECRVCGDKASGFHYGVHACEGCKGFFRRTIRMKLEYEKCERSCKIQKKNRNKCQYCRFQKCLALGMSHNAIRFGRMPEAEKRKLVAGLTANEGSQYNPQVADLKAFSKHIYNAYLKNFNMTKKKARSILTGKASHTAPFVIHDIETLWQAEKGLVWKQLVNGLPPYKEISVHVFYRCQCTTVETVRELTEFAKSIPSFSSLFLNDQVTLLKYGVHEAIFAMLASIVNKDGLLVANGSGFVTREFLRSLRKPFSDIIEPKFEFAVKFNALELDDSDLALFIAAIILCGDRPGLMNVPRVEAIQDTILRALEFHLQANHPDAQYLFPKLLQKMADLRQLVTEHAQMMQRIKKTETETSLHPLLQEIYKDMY
Sequence of human Peroxisome Proliferator-activated Receptor alpha (PPARa), PPARA (gene 5465) (Q07869 whole entry, looked up, the tested form may be a part): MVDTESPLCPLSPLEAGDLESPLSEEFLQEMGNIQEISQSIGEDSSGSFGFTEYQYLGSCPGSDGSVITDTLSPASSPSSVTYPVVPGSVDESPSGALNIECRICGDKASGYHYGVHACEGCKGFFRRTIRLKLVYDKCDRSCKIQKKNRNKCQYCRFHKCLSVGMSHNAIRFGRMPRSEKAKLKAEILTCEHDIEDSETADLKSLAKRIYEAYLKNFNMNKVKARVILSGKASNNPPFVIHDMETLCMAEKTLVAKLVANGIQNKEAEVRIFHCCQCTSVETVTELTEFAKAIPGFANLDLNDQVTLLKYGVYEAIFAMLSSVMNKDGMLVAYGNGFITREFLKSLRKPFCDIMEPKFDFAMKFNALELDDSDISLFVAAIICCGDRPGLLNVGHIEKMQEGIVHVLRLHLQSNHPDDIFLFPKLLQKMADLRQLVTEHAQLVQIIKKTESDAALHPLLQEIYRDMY
Sequence of Retinoic acid receptor alpha (Homo sapiens) (P10276 whole entry, looked up, the tested form may be a part): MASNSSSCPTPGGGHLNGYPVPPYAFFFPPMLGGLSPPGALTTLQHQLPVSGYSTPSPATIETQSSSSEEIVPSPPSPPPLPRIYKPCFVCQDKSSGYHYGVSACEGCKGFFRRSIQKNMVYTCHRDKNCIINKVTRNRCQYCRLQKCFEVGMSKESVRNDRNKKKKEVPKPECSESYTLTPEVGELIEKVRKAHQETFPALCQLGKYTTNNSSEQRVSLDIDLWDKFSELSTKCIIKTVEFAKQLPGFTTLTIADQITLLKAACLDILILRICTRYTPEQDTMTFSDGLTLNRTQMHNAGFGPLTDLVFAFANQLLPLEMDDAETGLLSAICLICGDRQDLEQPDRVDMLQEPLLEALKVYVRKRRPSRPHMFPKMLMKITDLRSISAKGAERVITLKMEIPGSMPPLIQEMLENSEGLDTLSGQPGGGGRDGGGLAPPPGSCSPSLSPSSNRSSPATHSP

As to `O=C(O)C(F)(F)OC(F)(F)C(F)(F)OC(F)(F)F`, the outcome in experiment [1], in experiment [2], in experiment [3], in [4], in experiment [5] and in [6] was inactive. Moreover, the outcome in experiment [7], in experiment [8], in experiment [9], in experiment [10], in experiment [11] and in [12] was inactive. Besides, the result in experiment [14], in experiment [15], in experiment [16], in experiment [17] and in [19] was inactive. Moreover, the AC50 (in general, the concentration at which the activity in the assay is half-maximal) in experiment [13] is 17.9 µM (active) and 15.4 µM (active); in experiment [18] it was 122 µM (active) and 84.6 µM (active).
Consider `CCCCc1ccc(O)cc1`, for which the result in experiment [1], in experiment [2], in experiment [3], in [4], in experiment [5] and in experiment [7] was inactive. The molecule was classed as inactive in experiment [8], in experiment [13], in experiment [14], in [19] and in experiment [20]. Further, the values for the AC50 in experiment [6] and in experiment [18] were 66.7 µM (active) and 57.1 µM (active), respectively.
As to `O=[N+]([O-])c1ccccc1`, the molecule was called inactive in experiment [1], in [2], in [3], in experiment [4], in experiment [5] and in experiment [6]. The result in [7], in experiment [8], in experiment [9], in experiment [10], in [11] and in experiment [12] was inactive. Besides, the result in [15], in experiment [16], in [17] and in [19] was inactive.
Regarding `FC(F)(F)C(F)(C(F)(F)F)C(F)(F)C(F)(F)CC1CO1` (configuration not stated), the call in experiment [1], in [2], in [3], in [4], in experiment [5] and in experiment [6] was inactive. Moreover, the call in experiment [7], in experiment [8], in experiment [9], in experiment [10], in experiment [11] and in experiment [12] was inactive. Further, the outcome in experiment [15], in experiment [16], in experiment [17], in experiment [18], in experiment [19] and in experiment [20] was inactive.
For `COC(N)=O`, the call in experiment [1], in experiment [2], in experiment [3], in experiment [4], in experiment [5] and in [6] was inactive. In addition, the outcome in experiment [7], in experiment [8], in [14] and in experiment [18] was inactive.
Turning to `CCCCCCCc1ccc(O)cc1`, the call in [1], in [2], in [3], in experiment [4], in experiment [5] and in experiment [6] was inactive. Also, the molecule was classed as inactive in [7], in [13], in [14], in experiment [16], in experiment [18] and in experiment [19]. Moreover, the outcome in experiment [20] was inactive. For the same molecule, the AC50 was 14.1 µM (active) and 7.28 µM (active) and 7.2 µM (active) in experiment [6]; 38 µM (active) in experiment [9]; 38.2 µM (active) in [10]; 35.1 µM (active) in [11]; 31.5 µM (active) in experiment [12]; 37.3 µM (active) in experiment [15]. For the same molecule, the AC50 in experiment [17] was 14.3 µM (active); in experiment [18] it was 24.3 µM (active); in [19] it was 11.1 µM (active).
For the molecule `CC(Cl)CN(C)C` (configuration not stated), the result in [1], in experiment [2], in experiment [3], in [4], in experiment [5] and in experiment [7] was inactive. Also, the result in experiment [8], in experiment [9], in experiment [10], in experiment [11], in experiment [12] and in experiment [14] was inactive. Also, the result in experiment [15] and in experiment [17] was inactive. In addition, in experiment [6], the AC50 is 28.4 µM (active).
Consider `COCCOCCO`, for which the molecule was called inactive in experiment [1], in [2], in experiment [3], in experiment [4], in experiment [5] and in experiment [6]. Also, the molecule was classed as inactive in [7], in experiment [9], in [10], in experiment [11], in experiment [12] and in experiment [13]. In addition, the outcome in experiment [15] and in experiment [17] was inactive.
